From PubChem BioAssay AID1159580 (chemical genetic matrix, 2015)
In all, about 5,500 compounds went through this assay and about 2,000 (36%) were called active. Another 18% or so got no clear call; they are omitted. No stated cut-off is given here; in the data, active means normalized growth mostly below about 0.91 (no sharp cut-off); inconclusive means no clear call, values can overlap the other calls; inactive means mostly above about 0.92. Some of the results follow.

Experiment: chemical genetic growth profiling, strain panel (AID 1159580);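 further: tested at 20 µM; growth read once vehicle control cultures reached saturation at 30 °C; 1 = growth at the plate median or of vehicle wells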
Conditions: S. cerevisiae deletion strains, growth OD

Measured: normalized growth

CN(C)CCCO[C@@H]1[C@H]2OC(C)(C)O[C@H]2O[C@@H]1C(O)CO (some centres not stated)
inactive: locus YAL040C, strain CLN3, stronger effect = lower value 1 | locus YCL061C, strain MRC1 (second series), stronger effect = lower value 1 | locus YDR150W, strain NUM1, stronger effect = lower value 1 | locus YDR363W, strain ESC2, stronger effect = lower value 1 | locus YER002W, strain NOP16, stronger effect = lower value 1.02 | locus YGR078C, strain PAC10, stronger effect = lower value 1.01 | locus YJR075W, strain HOC1, stronger effect = lower value 1.01 | locus YNL175C, strain NOP13, stronger effect = lower value 1.01 | locus YNL197C, strain WHI3, stronger effect = lower value 1.03 | locus YNL224C, strain SQS1, stronger effect = lower value 1 | locus YOR083W, strain WHI5 (second series), stronger effect = lower value 1.01 | locus YPL241C, strain CIN2, stronger effect = lower value 1.01
